We go through 38 compounds from the supplement of paper PMC5940239.

Molecules are shown by their SMILES.

For the experiment, the system named is Madurella mycetomatis MM55. Kind of experiment: percent growth relative to solvent control; higher = less inhibition, active = 20 or less. To be noted: 100 µM; 7 days.
`Cc1ccc(-c2cc(C(=O)Nc3cccnc3)c3cc(Br)ccc3n2)cc1`: the percent growth is 90.5% (inactive).
The same measure for `O=C(NCc1ccco1)N1CCN(Cc2ccc(Cl)s2)CC1`: 90.6% (inactive).
To `Cc1cc(C)cc(COc2ccc3c(C)c(CCC(=O)O)c(=O)oc3c2C)c1` belongs 84.8% (inactive); to `CC(C)n1ncc2c(C(=O)NCC(c3cccs3)N3CCOCC3)cc(-c3ccccc3)nc21` (stereo not drawn), 76% (inactive); to `COc1ccc(C2CC(c3cccs3)=NN2C(=O)c2ccco2)cc1OC` (stereo not drawn), 100% (inactive).
Consider `Cc1cc(Cl)c(S(=O)(=O)N2CCCC2)cc1OCC(=O)NC1CCCCC1`, for which the percent growth is 104% (inactive).
To `Cn1ccnc1CNCCS(=O)(=O)c1cccc(Nc2ccc(-c3cccc(F)c3)cn2)c1` belongs 65.7% (inactive).
The same measure for `CC(C)c1ncc(-c2ccncc2)c([C@H]2CC[C@H](CNC(=O)c3cccnc3)CC2)n1`: 114% (inactive).
The same measure for `CCN(CC)C(=O)N1CCN(C)CC1`: 89.3% (inactive).
For `O=C(Nc1ccnc(-c2cccnc2)n1)c1cc(C(F)(F)F)cc(C(F)(F)F)c1`, the percent growth was 169% (inactive).
Consider `N=C(N)c1ccc(OCCCCCOc2ccc(C(=N)N)cc2)cc1`, for which the percent growth is 48.7% (inactive).
To `CNC(=O)CNc1nc(-c2ccccn2)nc2scc(-c3ccccc3)c12` belongs 30.8% (inactive); to `CCS(=O)(=O)N(Cc1ccco1)Cc1cc2ccc(C)cc2nc1O`, 85% (inactive); to `NC(=O)c1cc(-c2ccsc2)ccc1OCCOc1ccccc1`, 103% (inactive).
To `CC(=O)NC[C@H]1CN(c2ccc(N3CCSCC3)c(F)c2)C(=O)O1` belongs 94.5% (inactive); to `O=C(NCCc1ccn(-c2ccccc2)n1)C1CCCCC1`, 49.1% (inactive); to `COc1ccc(Cl)cc1NC(=O)CN(C)C(=O)c1cnn(-c2ccccc2)n1`, 30.8% (inactive).
The same measure for `COc1cc(OC)cc(C(=O)NCC2Cc3cc(Cl)cc(-c4ccncc4)c3O2)c1` (stereo not drawn): 55.9% (inactive); for `CN(C)CCNC(=O)N1CCCN(c2ncnc3cc(-c4ccccc4)sc23)CC1`: 64.5% (inactive).
For the compound `CCc1ccc([C@@H]2C[C@H](C(F)(F)F)n3ncc(C(=O)NCc4ccc(OC)cc4)c3N2)cc1`, the percent growth is 60.8% (inactive).
The same measure for `CC(=O)N1CCc2cc3nc(C)cc(C)c3cc21`: 84.2% (inactive); for `CS(=O)(=O)c1cccc(-c2cnc3[nH]cc(-c4ccc(CCC(=O)O)cc4)c3c2)c1`: 95.9% (inactive); for `CCc1ccc(C(NCc2nc(N)nc(N(C)C)n2)C(C)C)cc1` (stereo not drawn): 49.1% (inactive).
As to `CCN(CC)CCCN1CCN(C(=O)c2cccc(-c3noc(C(F)(F)F)n3)c2)CC1`, the percent growth was 118% (inactive).
The same measure for `CC(=O)Oc1ccccc1C(=O)Nc1ncc([N+](=O)[O-])s1`: 104% (inactive); for `CC(C)C(NC(=O)Cc1cccc2ccccc12)C(=O)Nc1cccc(C#N)c1` (stereo not drawn): 121% (inactive); for `COc1ccc(C2=NCCN2)cc1-c1cn(-c2cccc(C3=NCCN3)c2)nn1`: 94% (inactive).
Turning to `Cc1ccc(S(=O)(=O)Nc2ccc(CN3CCN(C(=O)c4cccc(C#N)c4)CC3)cc2)cc1`, the percent growth is 90.9% (inactive).
With `O=C(NCc1nnc2n1CCCCC2)c1ccc(-c2ccc(F)cc2)o1`, the percent growth is 87.7% (inactive).
As to `O=C(NCc1cc(Cl)cc(Cl)c1)c1c(C(F)(F)F)nc2ccccn12`, the percent growth was 107% (inactive).
As to `Cc1ccc(NC(=O)c2cc(S(=O)(=O)NC(C)(C)C)ccc2C)nc1`, the percent growth was 78.4% (inactive).
The same measure for `COc1ccc(-c2nc(-c3cccc(NC(=O)Cc4ccc(F)cc4)c3)no2)cc1OC`: 95% (inactive); for `Nc1ncnc2[nH]nc(Cc3cccc4ccccc34)c12`: 118% (inactive); for `CC(C)C(C(=O)Nc1ccc(S(=O)(=O)N(C)C)cc1)c1ccc(Cl)cc1` (stereo not drawn): 121% (inactive).
To `Cc1cc(NC(=O)c2ccc(Oc3ccc(Cl)cc3O)o2)no1` belongs 135% (inactive).
To `Cn1ncc2c(N3CCOCC3)nc(NCCc3c[nH]c4ccccc34)nc21` belongs 37.3% (inactive); to `Cc1cc2nc(NC(=O)C(C)(C)C)nc(Cl)c2n1Cc1ccc(Cl)cc1`, 82.9% (inactive); to `CC(C)(CN)c1nc(-c2ccc(Cl)c(O)c2)c(-c2ccnc(N)n2)[nH]1`, 88.2% (inactive).
